# Results taken from PubChem BioAssay (NCATS).
# Records with an inconclusive call do not appear. Where a call stands in place of a potency, no number is given. Activity calls are given as the source filed them. Unless noted, calls come from the whole dose curve; as a rule, active = well fitted curve in the direction sought with a large enough effect; inconclusive = small, poorly fitted or top-dose-only effect, or another doubt; inactive = no such curve, though single readings can be large; an effect the other way counts as inactive or inconclusive.
# Legend:
# [1] = P-glycoprotein substrates identified in KB-3-1 adenocarcinoma cell line, qHTS therapeutic library screen (AID 1346986); note: nearly all actives have a fitted effect of over 60% in size;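 note: potency is the fitted concentration of half-maximal effect; potency is for cytotoxicity meaning loss of cell viability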
# In short: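 72 h cell-killing screen, 500 cells/well, CellTiter-Glo luminescence. Paired lines KB-3-1/KB-8-5-11; P-gp dependence checked by tariquidar co-treatment and HEK-293 MDR-19 versus empty-vector cells.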
# [2] = P-glycoprotein substrates identified in KB-8-5-11 adenocarcinoma cell line, qHTS therapeutic library screen (AID 1346987); note: nearly all actives have a fitted effect of over 65% in size; note: potency is the fitted concentration of half-maximal effect
# In short: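 Luminescence from CellTiter-Glo, read 5 min after addition, quantified survival of KB-8-5-11 (P-gp-overexpressing) cells exposed to compounds for 72 h. AC50 was derived from concentration-response curves.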
# [3] = Primary qHTS for inhibitors of nuclear receptor binding SET domain protein 2 (NSD2) in an isogenic RCH-ACV NSD2 p.E1099K mutant (9B) (AID 1645876); note: nearly all actives have a fitted effect of over 70% in size; note: potency is the fitted concentration of half-maximal effect
# [4] = Primary qHTS for inhibitors of nuclear receptor binding SET domain protein 2 (NSD2) in an RCH-ACV wild type WT cells (2C) (AID 1645877); note: nearly all actives have a fitted effect of over 70% in size; note: potency is the fitted concentration of half-maximal effect
# [5] = target: Calcium and integrin-binding protein 1 (Homo sapiens) (UniProt Q99828); assay: Primary qHTS for Identification of Calcium Integrin Binding Protein 1 (CIB1) Competitor (AID 1508620);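 note: GST tagged CIB1 binding a fluorescein labelled alphaIIb integrin peptide tracer; top concentration of the series differs between compounds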
# In short: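 Fluorescence polarization competition: CIB1-GST (1 uM final) preincubated with compound 15 min at room temperature, then FITC-labeled alphaIIb peptide (100 nM final) added for another 15 min. Polarization read at Ex 480/Em 540.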
# [6] = target: Glutathione peroxidase 1 (Homo sapiens) (UniProt P07203); assay: Primary qHTS Assay for Inhibitors of Recombinant Selenoprotein Glutathione Peroxidase 1 (GPX1) (AID 1845191); note: nearly all actives have a fitted effect of over 65% in size
# In short: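 GPX1 10 nM, GR 100 nM, GSH 1 mM, NADPH 0.5 mM, CHP 0.5 mM (final). 30-min cpd preincubation, RT. Ex340/Em450 read t=0, t=15 min.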
# [7] = target: Catechol O-methyltransferase (Homo sapiens) (UniProt P21964); assay: Confirmatory Screen for Target Class Profiling of Small Molecule Inhibitors of Methyltransferases (AID 1745852; calls by dose curve; note: potency is the fitted concentration of half-maximal effect); conditions: MTase-Glo luminescence, SAH detection, recombinant enzyme; measured here: COMT max response; stronger effect = lower value
# [8] = target: Guanidinoacetate N-methyltransferase (Homo sapiens) (UniProt Q14353); assay: as above; conditions: activity change, negative = inhibition: at 57.3 µM (top of the series) unless noted
# [9] = target: Nicotinamide N-methyltransferase (Homo sapiens) (UniProt P40261); assay: as above; conditions: MTase-Glo luminescence, SAH detection, recombinant enzyme; measured here: NNMT max response; stronger effect = lower value
# [10] = target: Phenylethanolamine N-methyltransferase (Homo sapiens) (UniProt P11086); assay: as above; conditions: MTase-Glo luminescence, SAH detection, recombinant enzyme; measured here: PNMT max response; stronger effect = lower value
# [11] = system: Zika virus NS2B-NS3 protease; assay: Primary screen GU AMC qHTS for Zika virus inhibitors (AID 1347154); note: potency is the fitted concentration of half-maximal effect; nearly all actives have a fitted effect of over 70% in size
# In short: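 Unlinked Zika NS2B hydrophilic domain/NS3 protease domain noncovalent complex (25 nM final) in 10 mM Tris-HCl pH 8.0, 0.01% Tween 20, with AMC peptide substrate. Fluorescence (ex 340, em 450 nm) change over 15 min, room temperature; percent inhibition fitted to 4-parameter Hill equation.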
# [12] = Counterscreen qHTS for small molecule stabilizers of the endoplasmic reticulum resident proteome: GLuc-NoTag assay (AID 1508627)
# In short: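 Secreted GLuc lacking the SERCaMP modification is measured in SH-SY5Y cells exposed to compound for 19 h and then to thapsigargin (100 nM, 4 h) to deplete ER calcium; hits retested at 11 concentrations, up to 76.6 uM.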
# Chain of Glutathione peroxidase 1 (Homo sapiens) (P07203 whole entry, looked up): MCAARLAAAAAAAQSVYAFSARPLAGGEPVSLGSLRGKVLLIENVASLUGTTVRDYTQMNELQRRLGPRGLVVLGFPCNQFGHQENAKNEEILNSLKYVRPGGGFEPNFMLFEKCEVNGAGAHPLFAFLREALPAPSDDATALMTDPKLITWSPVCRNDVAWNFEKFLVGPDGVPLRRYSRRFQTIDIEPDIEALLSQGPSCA
# Chain of Nicotinamide N-methyltransferase (Homo sapiens) (P40261 whole entry, looked up): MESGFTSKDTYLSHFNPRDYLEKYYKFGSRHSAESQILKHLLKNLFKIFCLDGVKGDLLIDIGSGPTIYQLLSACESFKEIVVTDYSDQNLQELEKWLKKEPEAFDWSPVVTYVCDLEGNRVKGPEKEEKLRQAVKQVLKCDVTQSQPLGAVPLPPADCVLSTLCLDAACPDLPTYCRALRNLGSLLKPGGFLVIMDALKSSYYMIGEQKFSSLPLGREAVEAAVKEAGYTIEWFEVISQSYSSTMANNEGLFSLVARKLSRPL
# Chain of Calcium and integrin-binding protein 1 (Homo sapiens) (Q99828 whole entry, looked up): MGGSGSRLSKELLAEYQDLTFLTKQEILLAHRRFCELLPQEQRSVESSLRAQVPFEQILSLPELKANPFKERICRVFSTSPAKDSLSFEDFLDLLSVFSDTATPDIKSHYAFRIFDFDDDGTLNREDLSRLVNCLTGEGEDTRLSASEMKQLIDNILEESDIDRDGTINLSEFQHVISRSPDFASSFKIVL
# Chain of Phenylethanolamine N-methyltransferase (Homo sapiens) (P11086 whole entry, looked up): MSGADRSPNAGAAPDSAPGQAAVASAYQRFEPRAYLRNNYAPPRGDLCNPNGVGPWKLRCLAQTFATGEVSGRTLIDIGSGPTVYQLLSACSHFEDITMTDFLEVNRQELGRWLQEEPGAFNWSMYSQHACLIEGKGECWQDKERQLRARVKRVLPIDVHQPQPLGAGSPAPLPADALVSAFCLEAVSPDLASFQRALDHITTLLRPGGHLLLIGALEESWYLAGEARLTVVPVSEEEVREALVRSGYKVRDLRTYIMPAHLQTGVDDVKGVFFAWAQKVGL
# Chain of Catechol O-methyltransferase (Homo sapiens) (P21964 whole entry, looked up): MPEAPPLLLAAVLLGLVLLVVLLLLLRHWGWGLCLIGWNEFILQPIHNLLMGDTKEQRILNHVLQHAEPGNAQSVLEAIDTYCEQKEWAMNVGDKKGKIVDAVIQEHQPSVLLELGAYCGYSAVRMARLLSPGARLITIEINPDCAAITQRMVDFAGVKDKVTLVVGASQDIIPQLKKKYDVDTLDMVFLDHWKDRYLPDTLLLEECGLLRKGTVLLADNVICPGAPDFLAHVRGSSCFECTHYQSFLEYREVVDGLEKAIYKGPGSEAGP
structure (smiles),measurement,setting,value
Cc1ccc([N+](=O)[O-])cc1S(=O)(=O)N(C)/N=C\c1cnc2ccc(Br)cn12,Potency,[1],0.164 µM (active)
same,Potency,[2],0.231 µM (active)
same,Potency,[3],0.058 µM (active)
same,Potency,[4],0.0517 µM (active)
CCn1c(=O)c2cc(C(N)=O)c(N)nc2n(C2CC2)c1=O,Potency,[1],inactive
same,Potency,[2],inactive
same,Potency,[3],inactive
same,Potency,[4],inactive
O=C1CCCC2=C1C1(CCCC1)N=C(Nc1nc3ccccc3o1)N2,Potency,[1],inactive
same,Potency,[2],inactive
same,outcome,[5],inactive
same,Potency,[3],inactive
same,Potency,[4],inactive
same,Potency,[6],inactive
Cc1ccc(NS(=O)(=O)c2cc3c(cc2NC(C)CO)NC(=O)CC3)cc1C (stereo not drawn),Potency,[1],inactive
same,Potency,[2],inactive
same,outcome,[5],inactive
same,Potency,[6],inactive
O=C1O[C@H](C(O)CO)C(=O)C1=O (stereo partly drawn),Potency,[1],inactive
same,Potency,[2],inactive
same,Potency,[3],inactive
same,Potency,[4],inactive
C[C@@H](Oc1cc(-n2cnc3ccc(OC4CCN(C)CC4)cc32)sc1C(N)=O)c1ccccc1Cl,Potency,[1],0.0184 µM (active)
same,Potency,[2],0.461 µM (active)
same,Potency,[3],0.0411 µM (active)
same,Potency,[4],0.058 µM (active)
same,activity,[7],-96.8%
same,Potency,[8],8.57 µM (active)
same,activity,[9],-85.5%
same,activity,[10],-96.2%
same,Potency,[6],inactive
N#Cc1c2nc3ccccc3nc2n2ccc(NC(=O)c3cccs3)cc12,Potency,[1],23.1 µM (active)
same,Potency,[2],20.6 µM (active)
same,Potency,[3],1.16 µM (active)
same,Potency,[4],1.16 µM (active)
same,Potency,[6],inactive
Cc1nc(CNc2ncnc3ccc(-c4ccc5c(c4)OCO5)cc23)cs1,Potency,[1],inactive
same,Potency,[2],inactive
same,Potency,[6],inactive
CC(C)CN(CC(=O)N(CCCN1CCCC1=O)CC(N)=O)C(=O)CNCCc1ccccc1F,Potency,[1],inactive
same,Potency,[2],inactive
same,Potency,[3],inactive
same,Potency,[4],inactive
same,Potency,[6],inactive
COc1cc2ncnc(Sc3nnc(C)s3)c2cc1OC,Potency,[1],18.4 µM (active)
same,Potency,[2],16.4 µM (active)
same,Potency,[3],2.91 µM (active)
same,Potency,[4],3.26 µM (active)
same,Potency,[6],inactive
CSC(Cc1ccc(Cl)cc1)C(=O)Nc1ccc(Cl)cc1C(=O)O (stereo not drawn),Potency,[1],inactive
same,Potency,[2],inactive
same,Potency,[3],inactive
same,Potency,[4],inactive
same,Potency,[6],inactive
c1nc(NCC2CCOC2)c2cc(-c3ccc4c(c3)OCO4)ccc2n1 (stereo not drawn),Potency,[1],inactive
same,Potency,[2],inactive
same,Potency,[3],16.4 µM (active)
same,activity,[7],-39.2%
same,Potency,[8],42.9 µM (active)
same,activity,[9],-29.1%
same,activity,[10],-63.5%
same,Potency,[6],inactive
O=c1[nH]ccc2c(S(=O)(=O)N3CCCNCC3)cccc12,Potency,[1],inactive
same,Potency,[11],26.7 µM (active)
same,Potency,[12],inactive
same,Potency,[3],inactive
same,Potency,[4],inactive
same,Potency,[6],inactive
